From PubChem
This is a sample that favours compounds with a hit; in the whole collection about 5.2% have one here.
mIDH1 inhibitor: blocks human mutant IDH1 R132H enzyme; O75874; IDH1-R132H enzyme, NADPH consumption, diaphorase/resazurin fluorescence; Potency, µM (titrated, usually from 76.6 µM), inactives show at the top dose activity change, negative = inhibition, usual class: inhibitors; 390,000 tested, 0.093% active; also: nearly all actives have a fitted effect of over 65% in size
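IDH1-R132H (0.5 ug/mL dispensed) in pH 7.5 Tris buffer was preincubated 30 min with compound, then given a substrate mix of 0.016 mM NADPH and 2 mM alpha-KG for 80 min at room temperature; remaining NADPH was read by diaphorase/resazurin fluorescence.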
TrxR1 substrate: substrates of rat thioredoxin reductase 1; O89049; purified TrxR1 substrate turnover, NADPH consumption readout; Potency, µM (titrated, usually from 114 µM), for inactives: at the highest dose activity change, negative = substrate turnover; 390,000 tested, 0.01% active; also: nearly all actives have a fitted effect of over 50% in size
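Rat TrxR1, dispensed at 90 nM, was prereduced with 400 uM NADPH (final) for 5 min at ~22 deg C, then incubated with compound 15 min before 400 uM selenite. A first-read NADPH fluorescence drop versus no-compound background flagged substrates.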
PLK1 PBD inh: blocks phosphopeptide binding to human PLK1 polo-box domain; P53350; Plk1 PBD binding of FITC phosphopeptide, fluorescence polarization; Potency, µM, without a hit: max response, negative = inhibition, hits mostly inhibitors; 360,000 tested, 2.8% active; AID 720504; also: series mostly up to about 57 µM; nearly all actives have a fitted effect of over 65% in size
Target sequence (P53350 whole entry, looked up, the tested form may be a part): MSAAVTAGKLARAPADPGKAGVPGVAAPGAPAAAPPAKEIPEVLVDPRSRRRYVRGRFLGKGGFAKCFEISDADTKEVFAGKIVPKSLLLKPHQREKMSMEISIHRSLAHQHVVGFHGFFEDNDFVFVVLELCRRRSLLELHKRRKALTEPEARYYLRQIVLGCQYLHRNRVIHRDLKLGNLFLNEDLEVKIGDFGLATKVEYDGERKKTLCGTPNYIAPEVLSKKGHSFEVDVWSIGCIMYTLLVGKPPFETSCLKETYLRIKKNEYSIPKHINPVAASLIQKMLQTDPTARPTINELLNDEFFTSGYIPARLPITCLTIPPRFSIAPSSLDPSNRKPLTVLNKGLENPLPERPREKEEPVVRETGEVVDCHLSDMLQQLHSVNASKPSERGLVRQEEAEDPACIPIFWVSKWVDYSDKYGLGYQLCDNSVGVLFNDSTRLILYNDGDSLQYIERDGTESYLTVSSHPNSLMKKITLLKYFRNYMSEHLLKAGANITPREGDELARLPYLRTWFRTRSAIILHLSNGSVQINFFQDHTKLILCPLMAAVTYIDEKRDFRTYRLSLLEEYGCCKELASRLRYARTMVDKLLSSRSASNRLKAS
VDR inhibitor: vitamin D3 receptor (human) inhibition; P11473; 400,000 tested, 0.93% active; VDR-SRC2-3 peptide fluorescence polarization, 2 h; Potency, µM, for inactives: max response, negative = inhibition, hits mostly inhibitors
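FP read-out; VDR + SRC2-3 coactivator peptide; 23 nl compound by pintool; 2 h RT incubation; reagents held at 4 deg C, protected from light.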
rTrxR1 inhibitor: inhibitors of rat thioredoxin reductase 1; recombinant rTrxR1, NADPH fluorescence consumption, selenite substrate; 390,000 tested, 1% active; O89049; Potency, µM (doses to about 114 µM), for inactives: top-dose activity change, negative = inhibition, actives largely listed as inhibitors; also: nearly all actives have a fitted effect of over 65% in size
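Rat TrxR1 (90 nM in the dispensed reagent) was pre-reduced with 400 uM NADPH for 5 min at room temperature, then incubated with compound for 15 min. After 400 uM selenite was added, NADPH fluorescence (Ex 340/Em 450 nm) was followed for 8 min.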
Sfp PPTase inh: blocks B. subtilis Sfp PPTase activity; Biochemical Sfp PPTase activity, qHTS; 310,000 tested, 3.5% active; AID 1490; Potency, µM, for the others: largest response in the series, negative = inhibition, hits mostly inhibitors; Q9F4F7;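 also: the enzyme is Sfp with the accession as filed and its product quenches rhodamine fluorescence; 0% = enzyme reaction without inhibitor and -100% = no enzyme wells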
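Buffer: 50 mM Hepes-Na pH 7.6, 10 mM MgCl2, 0.01% Nonidet P-40, 0.01% BSA. Enzyme 15 nM, pre-exposed to compound 15 min; substrates then added and fluorescence change tracked over 30 min.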
* marks the source's active call; other numbers are inactive results; [ ] = another dose, or the depositor's remark. Calls follow the shape of the dose curve; as a rule, active = well fitted curve in the direction sought with a large enough effect; inconclusive = small, poorly fitted or top-dose-only effect, or another doubt; inactive = no such curve, though single readings can be large; an effect the other way counts as inactive or inconclusive. Unless noted, % is scaled to controls: 0 for no effect and ±100 for the full control effect; potency is read from the fitted curve at half-maximal effect.

O=C(Cn1cnc2sc(-c3ccccc3)cc2c1=O)NCc1ccco1 was read as mIDH1 inhibitor -3.6%, TrxR1 substrate 5.4%[57.1 µM], PLK1 PBD inh 2.67µM*, VDR inhibitor inconclusive, rTrxR1 inhibitor inconclusive and Sfp PPTase inh 31.6µM*.
For Cc1ccc(NC(=O)CN2C(=O)COc3ccc(S(=O)(=O)N4CCCC4)cc32)cc1C the results were mIDH1 inhibitor -0.2%, TrxR1 substrate -2.3%, PLK1 PBD inh -10.0%, VDR inhibitor 2.7%, rTrxR1 inhibitor 15.1% and Sfp PPTase inh 12.5%.
Screening CCN(C(=O)CN1CCN(c2ccc(O)cc2)CC1)c1c(N)n(Cc2ccccc2)c(=O)[nH]c1=O returned mIDH1 inhibitor 3.8%, TrxR1 substrate 3.9%, PLK1 PBD inh 26.7µM*, VDR inhibitor -29.1%, rTrxR1 inhibitor -1.7% and Sfp PPTase inh 14.1µM*.
For O=C(NC1CCCCCCC1)c1ccc2c(c1)OCO2 the results were mIDH1 inhibitor 5.5%, TrxR1 substrate -4.0%, PLK1 PBD inh -15.3%, VDR inhibitor 1.0%, rTrxR1 inhibitor -12.0% and Sfp PPTase inh 15.6%.
Screening CCOC(=O)N1CCN(C2=C(NS(=O)(=O)c3ccc(C)cc3)C(=O)c3ccccc3C2=O)CC1 returned mIDH1 inhibitor 6.7%, TrxR1 substrate -2.0%, PLK1 PBD inh inconclusive, VDR inhibitor inconclusive, rTrxR1 inhibitor -5.2% and Sfp PPTase inh 79.4µM*.
CC(C)NC(=O)COC(=O)CNC(=O)c1cc(Cl)cc([N+](=O)[O-])c1 was read as mIDH1 inhibitor 0.0%, TrxR1 substrate -4.6%, PLK1 PBD inh 29.9µM*, VDR inhibitor -21.6%, rTrxR1 inhibitor 6.6% and Sfp PPTase inh 8.7%.
Fc1ccc(C2CC(c3ccco3)=NN2c2ccccc2)cc1 (stereo not drawn) was read as mIDH1 inhibitor 1.8%, TrxR1 substrate 269.2%[57.1 µM], PLK1 PBD inh 1.7%, VDR inhibitor -3.6%, rTrxR1 inhibitor 61.0%[57.1 µM] and Sfp PPTase inh 8.2%.
`COc1cccc(C=C(C#N)C(=O)c2ccccc2)c1` gave PLK1 PBD inh 2.12µM*.
`CSCC[C@H](NC(=O)c1ccco1)c1nnc2ccccn12` gave mIDH1 inhibitor 5.1%, TrxR1 substrate 3.6%, PLK1 PBD inh -7.4%, VDR inhibitor -15.4%, rTrxR1 inhibitor 21.0% and Sfp PPTase inh 10.4%.
`Cc1ccc(-c2nc3ccc(NS(=O)(=O)c4ccccc4)cc3[nH]2)o1` gave mIDH1 inhibitor 14.7%, TrxR1 substrate -9.0%, PLK1 PBD inh -6.0%, VDR inhibitor 11.5%, rTrxR1 inhibitor inconclusive and Sfp PPTase inh 35.5µM*.
Screening Cc1ccc(OCCNC(=O)CNC(=O)Cc2cccc3ccccc23)cc1 returned TrxR1 substrate -3.0%, VDR inhibitor -29.3% and rTrxR1 inhibitor 12.6%.
For C/C=C/c1ccc(OCCCn2cncn2)c(OC)c1 the results were mIDH1 inhibitor -3.5%, TrxR1 substrate -5.6%, PLK1 PBD inh 0.3%, VDR inhibitor 6.0%, rTrxR1 inhibitor -3.7% and Sfp PPTase inh inconclusive.
Screening CNc1cc[n+](C)c2ccccc12 returned TrxR1 substrate -2.8% and rTrxR1 inhibitor -8.7%.
`O=C(CCN1CCOCC1)c1ccccc1` gave mIDH1 inhibitor 0.7%, TrxR1 substrate 4.9%[2.29 µM], PLK1 PBD inh inconclusive, VDR inhibitor -52.8%, rTrxR1 inhibitor inconclusive and Sfp PPTase inh 11.9%.
COc1ccc(CNc2ncncc2-c2cccnc2)c(OC)c1 was read as VDR inhibitor -9.7% and Sfp PPTase inh -15.0%.
For O=C(c1cnc(N2CCCCC2)c2ccccc12)N1CCN(c2ccccc2F)CC1 the results were mIDH1 inhibitor -10.1%, TrxR1 substrate -4.6%[57.1 µM], VDR inhibitor 4.0% and rTrxR1 inhibitor 9.0%[57.1 µM].
For O=C(Nc1cccc(Cl)c1)O/N=C\c1ccncc1 the results were mIDH1 inhibitor -3.0%, TrxR1 substrate 6.0%, PLK1 PBD inh 9.47µM*, VDR inhibitor 4.9%, rTrxR1 inhibitor 25.3% and Sfp PPTase inh 1.6%.
CCCCN(C(=O)CCC(=O)O)C1CC(=O)N(c2ccc(OCCC)cc2)C1=O (stereo not drawn) was read as mIDH1 inhibitor 6.3%, TrxR1 substrate 5.5%, PLK1 PBD inh 0.7%, VDR inhibitor 10.0%, rTrxR1 inhibitor 13.8% and Sfp PPTase inh 12.1%.
CCCSC1=N/C(=C\C=C\c2ccco2)C(=O)S1 was read as mIDH1 inhibitor 0.2%, TrxR1 substrate -4.8%, PLK1 PBD inh -19.1%, VDR inhibitor inconclusive, rTrxR1 inhibitor inconclusive and Sfp PPTase inh 31.6µM*.
`O=C(COc1ccccc1C(=O)Nc1ccccc1)Nc1ccccc1Cl` gave TrxR1 substrate -5.4% and rTrxR1 inhibitor 1.6%.
CN(C)c1ccc(C(=S)NCc2ccco2)cc1 was read as mIDH1 inhibitor 2.7%, TrxR1 substrate 21.7%[57.1 µM], PLK1 PBD inh 18.9µM*, VDR inhibitor inconclusive, rTrxR1 inhibitor -50.6% and Sfp PPTase inh 14.1µM*.
For CCCC(=O)n1nc(-c2ccco2)nc1SCc1ccccc1 the results were mIDH1 inhibitor 0.0%, TrxR1 substrate 3.9%, PLK1 PBD inh -16.6%, VDR inhibitor -15.8%, rTrxR1 inhibitor -11.9% and Sfp PPTase inh 50.1µM*.
`C#CCOc1c(Br)cc(/C=C2/C(=O)ON=C2C)cc1OC` gave mIDH1 inhibitor 0.0%, TrxR1 substrate -8.1%, PLK1 PBD inh 2.67µM*, VDR inhibitor inconclusive, rTrxR1 inhibitor inconclusive and Sfp PPTase inh 56.2µM*.
Screening COC(=O)c1ccc(C2Nc3c(C)cc(C)cc3C3C=CCC32)cc1 (stereo not drawn) returned mIDH1 inhibitor -9.7%, TrxR1 substrate 13.9%, VDR inhibitor inconclusive and rTrxR1 inhibitor 3.98µM*.
For O=C(O)/C=C/c1cn(Cc2ccccc2)nc1-c1ccc(Cl)cc1 the results were mIDH1 inhibitor 1.9%, TrxR1 substrate -3.7%[57.1 µM], PLK1 PBD inh -3.3%, VDR inhibitor 1.8%, rTrxR1 inhibitor 9.2%[57.1 µM] and Sfp PPTase inh 9.3%.
Screening CN(C)c1ncnc2c1ncn2[C@H]1CN(C2CCCC2)C[C@@H](CO)O1 returned PLK1 PBD inh -8.0%.
CN1Cc2sc(NC(=S)NC(=O)c3ccccc3)c(C#N)c2CC1(C)C was read as mIDH1 inhibitor -3.7%, TrxR1 substrate -2.7%[57.1 µM], PLK1 PBD inh 13.4µM*, VDR inhibitor inconclusive, rTrxR1 inhibitor inconclusive and Sfp PPTase inh 31.6µM*.
